Reference: PubChem BioAssay (EPA / NIEHS)
A structure can be active in one record and inactive in another. Calls of active or inactive are those of the source. The calls were made as follows: active = hit-call score of the fitted dose curve at least 0.9, where 1 is the maximum; inactive = score below 0.9.

Read-out: Interleukin-8 (IL8), CXCL8 (gene 3576)
Assay: BSK_3C_IL8: BioMAP Diversity Plus: 3C Assay for Interleukin-8 (IL8) Biomarker Activity (AID 2283020)
Details: primary human endothelial cells (HUVEC); actives raise or lower the signal
Method in brief: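 HUVEC, 3C stimulation; 24 h compound exposure; IL-8 read by ELISA; gain or loss of signal fitted relative to DMSO control.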

outcome, inactive:
CC(C)(COC(=O)c1ccccc1)COC(=O)c1ccccc1
c1ccc2sc(SN(C3CCCCC3)C3CCCCC3)nc2c1
C[C@H]1C[C@@H]2[C@H]([C@@H](O)C[C@@]3(C)[C@H]2CC[C@]3(O)C(=O)CO)[C@@]2(C)C=CC(=O)C=C12
CN(CCOc1ccc(CC2SC(=O)NC2=O)cc1)c1ccccn1 (stereo not drawn)
O=C(O)c1cn(-c2ccc(F)cc2)c2cc(N3CCNCC3)c(F)cc2c1=O
c1ccc2c(c1)c1cccc3ccc4cccc2c4c31
CC(=O)/C=C/C1=C(C)CCCC1(C)C
Cc1cc(C2(c3cc(C)c(O)cc3C)OS(=O)(=O)c3ccccc32)c(C)cc1O
O=C(O)c1ccc([N+](=O)[O-])cc1
CC(C)c1ccc(C(C)C)cc1
CCCCCCCCCCCCCCCCCC(=O)OCC(CC)CCCC (stereo not drawn)
OC1OC[C@@H](O)[C@H](O)[C@H]1O (stereo partly drawn)
CNC[C@H](O)c1cccc(O)c1
C#C[C@]1(O)CC[C@H]2[C@@H]3CCC4=Cc5oncc5C[C@]4(C)[C@H]3CC[C@@]21C
CC1CCC(C(C)CS)CC1S (stereo not drawn)

AC50, active:
Cc1ccc(O)c(C(C)(C)C)c1 36.5 µM
OC1OC[C@@H](O)[C@H](O)[C@H]1O (stereo partly drawn) 5.39 µM

Read-out: Monokine induced gamma interferon (MIG), CXCL9 (gene 4283)
Assay: BSK_3C_MIG: BioMAP Diversity Plus: 3C Assay for Monokine induced gamma interferon (MIG) Biomarker Activity (AID 2283021);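 as to AC50: MIG protein level measured by immunoassay in the treated endothelial cultures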
Details: primary human endothelial cells (HUVEC); actives raise or lower the signal
Method in brief: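 HUVEC, 3C system; 24 h chemical exposure; MIG by ELISA; bidirectional fit vs DMSO baseline.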

outcome, inactive:
CC(C)(COC(=O)c1ccccc1)COC(=O)c1ccccc1
c1ccc2sc(SN(C3CCCCC3)C3CCCCC3)nc2c1
C[C@H]1C[C@@H]2[C@H]([C@@H](O)C[C@@]3(C)[C@H]2CC[C@]3(O)C(=O)CO)[C@@]2(C)C=CC(=O)C=C12
CN(CCOc1ccc(CC2SC(=O)NC2=O)cc1)c1ccccn1 (stereo not drawn)
O=C(O)c1cn(-c2ccc(F)cc2)c2cc(N3CCNCC3)c(F)cc2c1=O
Cc1ccc(O)c(C(C)(C)C)c1
c1ccc2c(c1)c1cccc3ccc4cccc2c4c31
CC(=O)/C=C/C1=C(C)CCCC1(C)C
Cc1cc(C2(c3cc(C)c(O)cc3C)OS(=O)(=O)c3ccccc32)c(C)cc1O
O=C(O)c1ccc([N+](=O)[O-])cc1
CC(C)c1ccc(C(C)C)cc1
CCCCCCCCCCCCCCCCCC(=O)OCC(CC)CCCC (stereo not drawn)
OC1OC[C@@H](O)[C@H](O)[C@H]1O (stereo partly drawn)
CNC[C@H](O)c1cccc(O)c1
C#C[C@]1(O)CC[C@H]2[C@@H]3CCC4=Cc5oncc5C[C@]4(C)[C@H]3CC[C@@]21C

AC50, active:
CC1CCC(C(C)CS)CC1S (stereo not drawn) 36.9 µM
